Bioassay records (PubChem BioAssay)
TDP1 cell CPT: DT40-hTDP1 cell growth loss with CPT. Potency, µM (series often up to 46.2 µM), without a hit: top-dose activity change, negative = growth inhibition, usual class: inhibitors. chicken DT40 Tdp1-/-;hTDP1 cells + 20 nM CPT, ATP luminescence, 48 h. AID 686979. 12% of 420,000 active; also: % is scaled to controls: 0 for no effect and ±100 for the full control effect; nearly all actives have a fitted effect of over 55% in size
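Chicken DT40 Tdp1-/- cells complemented with human TDP1, 400 cells/well, exposed to compounds plus 20 nM camptothecin for at least 48 h at 37 C; viability read as ATP content by CellTiter-Glo luminescence.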
DT40 TDP1 no CPT: qHTS for Inhibitors of human tyrosyl-DNA phosphodiesterase 1 (TDP1): qHTS in cells in absence of CPT | DT40 Tdp1-/- hTDP1 cells, no CPT, ATP luminescence, 48 h | Potency, µM (series often up to 46.2 µM), inactives show at the top dose activity change, negative = growth inhibition, usual class: inhibitors | 15% of 420,000 active | AID 686978, 2013; also: % is scaled to controls: 0 for no effect and ±100 for the full control effect; nearly all actives have a fitted effect of over 55% in size
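Cells were dispensed at 400 per well, compounds added by pin tool, plates incubated ≥48 hr at 37 °C, then CellTiter-Glo added for 30 min at room temperature before luminescence reading. Line: DT40 Tdp1-/- complemented with hTDP1; camptothecin omitted.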
HT1080 IDH1KD tx: kills HT-1080 cells with IDH1 knockdown | HT-1080 IDH1 knockdown viability, ATP luminescence, 48 h | Potency, µM (titrated, usually from 46.1 µM), for inactives: at the highest dose activity, negative = toxicity, actives largely listed as cytotoxic | 2% of 360,000 active | AID 686971;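 also: 0% = DMSO wells and -100% = cell-free medium wells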
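Assay cells: HT-1080 with IDH1 knockdown, 750 per well, RPMI/5% FBS. Exposure: 48 h at 37 °C following 2 h pre-incubation. Read: CellTiter-Glo luminescence; fitted concentration-response, curve class assigned.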
HT1080NT lethal: kills 2HG-producing HT-1080-NT fibrosarcoma cells; 1.6% of 360,000 active; Potency, µM (series often up to 46.1 µM), for inactives: at the top dose activity, negative = less viability, usual class: cytotoxic; AID 686970; HT-1080-NT fibrosarcoma viability, CellTiter-Glo ATP luminescence, 48 h;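 also: NT is the 2HG producing partner of a matched IDH1 knockdown line; 0% = DMSO-treated cells and -100% = media-only wells without cells; nearly all actives have a fitted effect of over 55% in size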
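Toxicity toward the 2HG-producing NT line was scored as %Activity, normalised to DMSO and no-cell wells, from CellTiter-Glo luminescence after 48 hours' treatment.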
HepG2 viability: kills HepG2 cells in TGF-b inhibitor counter-screen | HepG2 CAGA-GFP viability, ATP luminescence, 18 h | Potency, µM (titrated, usually from 46.1 µM), inactives show top-dose activity change, negative = cytotoxicity, hits mostly cytotoxic | 0.76% of 410,000 active
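CellTiter-Glo luminescence gave cytotoxicity after 18 hours at 37 degrees C. The cells were HepG2 CAGA-GFP in 1% FBS DMEM, stimulated with 500 pg/mL TGF-beta after compound addition. %Activity was normalised to no-cell wells (complete cell-killing) and DMSO (no toxicity), and curves were fitted and classified.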
TGFb SMAD3 inh: TGF-b pathway inhibition; Potency, µM (highest dose often 46.1 µM), without a hit: at the top dose activity, negative = inhibition, usual class: inhibitors; AID 588855; 1.2% of 410,000 active; HepG2 CAGA-GFP TGF-b/SMAD3 reporter, GFP fluorescence, 18 h; TGF-beta stimulated, 500 pg/mL final; also: % is scaled to controls: 0 for no effect and ±100 for the full control effect; nearly all actives have a fitted effect of over 65% in size
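GFP signal (ex488/em500-530) from TGF-beta-stimulated HEPG2 CAGA-GFP cells, 500 pg/mL final, 18 h at 37 degrees C in DMEM plus 1% FBS, normalized to unstimulated and DMSO-stimulated controls.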
* = called active by the depositor; ? = inconclusive; nt = not tested or not shown; [ ] = dose if it differs, or a comment. Hits are enriched below; roughly 17% of the tested compounds scored in any of these assays. Calls follow the shape of the dose curve; as a rule, active = well fitted curve in the direction sought with a large enough effect; inconclusive = small, poorly fitted or top-dose-only effect, or another doubt; inactive = no such curve, though single readings can be large; an effect the other way counts as inactive or inconclusive. Potency is read from the fitted curve at half-maximal effect.

SMILES	TDP1 cell CPT	DT40 TDP1 no CPT	HT1080 IDH1KD tx	HT1080NT lethal	HepG2 viability	TGFb SMAD3 inh
O=C(c1cccc(F)c1)N1CCN(S(=O)(=O)Cc2ccccc2)CC1	-4%	13%	15%	8%	3%	6%
CC(=O)Nc1ccc(/C=C/c2nc3ccccc3s2)cc1	?	11µM*	nt	nt	-33%	-21%
Cc1ccccc1OCCNc1cc(N2CC(C)NC(C)C2)ccc1[N+](=O)[O-] (stereo not drawn)	15µM*	?	?	?	-116%	?
CN(C)Cc1nc2ccccc2c(=O)n1Cc1nc(C(C)(C)C)cs1	?	?	-6%	1%	20%	-6%
Oc1c(Br)cc(Br)cc1/C=N/c1nc2c(s1)CCCC2	?	16µM*	?	?	2%	-10%
CC(=O)c1cccc(NC(=O)Cn2nc(C(F)(F)F)c3c2CCC3)c1	?	-21%	nt	nt	-10%	-28%
COc1ccc([C@H]2N[C@]3(CCCN(Cc4ccccc4)C3=O)[C@H]3C(=O)N(Cc4ccccc4)C(=O)[C@@H]23)cc1	-7%	?	-4%	0%	-28%	?
CCOc1ccc(NC(=O)c2cc(OC)nc3ccccc23)cc1	0.52µM*	0.58µM*	0.46µM*	0.46µM*	-2%	-25%
Cc1cc(C(=O)CN2CCC(C)CC2)c(C)n1-c1ccccc1F	?	16µM*	-8%	-2%	-6%	-17%
CC1(C)C(c2ccccc2)=[N+]([O-])CN1O	-15%	-26%	1%	?	4%	2%
Cc1cc2ccccc2n2c(SCC(=O)Nc3cccc(C(F)(F)F)c3)nnc12	?	?	nt	nt	-8%	20%
OC(c1ccccc1)(c1nc(/C=C/c2ccccc2)cs1)C(F)(F)F (stereo not drawn)	?	-84%	?	?	-114%	22µM*
CCc1ccc(-c2cc(C)no2)cc1S(=O)(=O)N1CCN(c2cccc(C)c2C)CC1	23µM*	?	0%	5%	-13%	-2%
O=C1C(=O)N(CCCN2CCOCC2)C(c2ccc([N+](=O)[O-])cc2)/C1=C(/O)c1ccc2c(c1)OCO2 (stereo not drawn)	-21%	1%	8%	9%	-8%	-13%
COc1ccc(Cn2nnnc2C(c2cc3ccc(OC)cc3[nH]c2=O)N2CCCCCC2)cc1 (stereo not drawn)	16µM*	23µM*	-15%	-26%	3%	-18%
Cc1nccn1CC(=O)N/N=C/c1cccc(O)c1	-21%	-10%	12%	12%	26%	-20%
O=C(O)/C=C/c1ccc2ccccc2c1	2%	-2%	nt	nt	-2%	19%
Cc1ccc(-c2cc(C3C4C=CCC(C)C4C(=O)N3Cc3ccccc3)ccc2F)cc1 (stereo not drawn)	nt	nt	nt	nt	-13%	-17%
Cc1[nH]n(-c2ccc([N+](=O)[O-])cc2)c(=O)c1C=NCCN1CCN(C(=O)c2ccc(Br)cc2)CC1	18µM*	15µM*	?	?	7.1µM*	-2%
CC(C)(CNCc1ccccc1)NS(=O)(=O)c1ccccc1	-2%	-3%	-1%	-2%	9%	2%
C[C@@H]1C(c2cccc(Cl)c2)=NN(c2ccccc2)[C@H]1C(=O)N1CCOC1=O	?	?	-13%	-9%	-48%	20µM*
CCc1c(C)nc2ncnn2c1NCCc1ccc(OC)c(OC)c1	15µM*	13µM*	-16%	-6%	0%	?
O=c1c2sc3ccccc3c2n(Cc2cccc(Cl)c2)c(=O)n1Cc1ccco1	21µM*	23µM*	nt	nt	-47%	-3%
CCc1cc2c(CN(C)Cc3ccccc3F)cc(=O)oc2cc1O	?	15µM*	?	?	-49%	?
COCc1cc(C)nc2c1C(=O)NC(c1ccc(F)cc1)N2Cc1ccccc1 (stereo not drawn)	-7%	-16%	nt	nt	-2%	4%
SMILES	TDP1 cell CPT	DT40 TDP1 no CPT	HT1080 IDH1KD tx	HT1080NT lethal	HepG2 viability	TGFb SMAD3 inh
O=C(Oc1ccccc1)N1CCC2(CC1)CCN(c1ccccn1)CC2	16µM*	?	nt	nt	nt	nt
COc1ccc(-c2cn(-c3ccccc3)nc2C(=O)O)cc1OC	1%	1%	0%	0%	-4%	0%
O=[N+]([O-])c1ccc(Cl)c2c1C1C=CCC1C(c1ccccn1)N2 (stereo not drawn)	18µM*	?	0%	0%	-10%	?
CCC(=O)N1c2ccccc2[C@@H](N(C(C)=O)c2ccccc2)C[C@H]1C	-24%	-24%	-4%	0%	0%	1%
Cc1cc([N+](=O)[O-])cc(/C=N\NC(=O)C2COc3ccccc3O2)c1O (stereo not drawn)	16µM*	13µM*	?	?	-3%	-22%
CC1(C)CC(=O)C2=C(C1)OC1=C(C2)C(=O)CC(C)(C)C1	-3%	-14%	9%	-2%	1%	-2%
COc1ccc(CCN2C(=O)C3C4C=CC(C3C2=O)C2C(=O)N(CCc3ccc(OC)c(OC)c3)C(=O)C42)cc1OC (stereo not drawn)	10µM*	?	-16%	-18%	-16%	?
CC(C)C(C)NC(=O)CN1C(=O)NC(c2ccccc2)(c2ccccc2)C1=O (stereo not drawn)	8%	0%	0%	0%	11%	2%
CCOC(=O)C1=C(C)N(C[C@@H]2CC[C@@H](Cc3ccc4cc(OC)ccc4c3)O2)C(=O)NC1c1ccccc1 (stereo partly drawn)	21µM*	?	-19%	-17%	-29%	?
Nc1c(-c2ccc(F)cc2)nc2ncccn12	13%	-3%	16%	21%	nt	nt
O=C(Nc1cccc(NC(=O)c2cccc(F)c2)n1)c1cccc(F)c1	?	21µM*	0%	-18%	-19%	13%
Cc1ccc2c(CN3CCC(C(N)=O)CC3)cc(=O)oc2c1C	15%	-30%	1%	14%	0%	0%
CCc1ccc(NC(=O)CSc2nc3ccccc3nc2N2CCCC2)cc1	10µM*	4.6µM*	-11%	4%	-3%	8%
O=C(C[n+]1cc(-c2ccccc2)n2c1CCC2)OCc1ccccc1	11%	-19%	10%	18%	10%	5%
Cc1cc(C(=O)CSc2nnc(-c3ccccc3F)o2)c(C)n1Cc1cccs1	23µM*	?	-6%	7%	-44%	0%
CN(C(=O)c1ccc2c(c1)N(Cc1cccc(Cl)c1)C(=O)c1ccccc1S2(=O)=O)C1CCCCC1	21µM*	?	nt	nt	2%	?
O=C(N/N=C/c1ccc2c(c1)OCO2)c1cccc(NC(=O)c2ccccc2Cl)c1	8.2µM*	8.2µM*	8.2µM*	12µM*	-19%	-20%
CCC(=O)N1CCc2cc(S(=O)(=O)CCC(=O)N3CCN(c4cccc(Cl)c4)CC3)ccc21	21µM*	9.2µM*	nt	nt	-14%	?
